Screens: PubChem BioAssay, National Center for Advancing Translational Sciences (NCATS)
Sampled rows, rich in hits. Any-hit rate of the full collection: about 6.3%.
S2 tox – viability counter-screen for ATXN expression inhibitors; 400,000 compounds, 0.49% hits; S2 cells (HEK-293 line with an ATXN2-luciferase reporter) viability, CellTiter-Fluor protease fluorescence, 24 h; Potency, µM (top dose mostly 56.7 µM), actives largely listed as cytotoxic; AID 651635; also: nearly all actives have a fitted effect of over 40% in size
RORg inh – blocks mouse ROR gamma transcriptional activity; Drosophila S2 Gal4-RORgamma UAS-luciferase reporter, 20 h; Potency, µM (titrated, usually from 53.6 µM), for inactives: at the highest dose activity change, negative = inhibition, hits mostly inhibitors; 310,000 compounds, 5.4% hits; AID 2551; also: % is scaled to controls: 0 for no effect and ±100 for the full control effect; nearly all actives have a fitted effect of over 60% in size
Target sequence (P51450 whole entry, looked up, the tested form may be a part): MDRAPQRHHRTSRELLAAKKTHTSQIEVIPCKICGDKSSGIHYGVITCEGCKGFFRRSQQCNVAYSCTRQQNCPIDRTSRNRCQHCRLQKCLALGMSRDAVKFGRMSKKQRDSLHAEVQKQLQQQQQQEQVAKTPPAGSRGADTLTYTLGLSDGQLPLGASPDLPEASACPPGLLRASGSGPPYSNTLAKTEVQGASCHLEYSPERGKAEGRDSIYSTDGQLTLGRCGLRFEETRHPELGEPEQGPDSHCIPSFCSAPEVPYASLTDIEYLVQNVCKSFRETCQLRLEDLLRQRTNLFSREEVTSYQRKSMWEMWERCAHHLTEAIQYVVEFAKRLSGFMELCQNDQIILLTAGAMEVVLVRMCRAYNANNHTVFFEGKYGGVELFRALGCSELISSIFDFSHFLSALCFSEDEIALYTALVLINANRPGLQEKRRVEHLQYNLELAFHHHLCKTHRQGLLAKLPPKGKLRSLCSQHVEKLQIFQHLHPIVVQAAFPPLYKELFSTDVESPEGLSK
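Stably transfected Drosophila Schneider cells are the test system, with ROR gamma fused to Gal4 and luciferase under UAS control; luminescence is read after 20 hr of 700 uM copper sulfate induction at ambient temperature.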
Gal4-VP16 FLuc – Gal4-VP16 reporter inhibition counter-screen | AID 2546 | Potency, µM (top dose mostly 53.6 µM), inactives show top-dose activity, negative = inhibition, actives largely listed as inhibitors | 310,000 compounds, 3.5% hits | Drosophila S2 Gal4-VP16 UAS-luciferase, luminescence, 20 h;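 also: Gal4-VP16 expression switched on by copper sulfate through the metallothionein promoter; % is scaled to controls: 0 for no effect and ±100 for the full control effect; nearly all actives have a fitted effect of over 50% in size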
HepG2 tox – HepG2 cytotoxicity, counter-screen for TGF-b inhibitors; Potency, µM (titrated, usually from 46.1 µM), for inactives: top-dose activity change, negative = cytotoxicity, most hits filed as cytotoxic; HepG2 CAGA-GFP viability, ATP luminescence, 18 h; AID 588856; 410,000 compounds, 0.76% hits
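HepG2 CAGA-GFP cells (1000/well, DMEM with 1% FBS) received compound, then TGF-beta at 500 pg/mL final, and were incubated 18 hours at 37 degrees C. Viability was read by CellTiter-Glo luminescence. Media-only wells were set as complete cell-killing and DMSO as no toxicity.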
ATXN2 expr inh – ATXN2 expression inhibition. AID 1745845. HEK-293 ATXN2-luciferase reporter, luminescence, 24 h. 360,000 compounds, 0.72% hits. Potency, µM (doses to about 57 µM), for the others: top-dose activity change, negative = inhibition, hits mostly inhibitors; also: % is scaled to controls: 0 for no effect and ±100 for the full control effect; nearly all actives have a fitted effect of over 55% in size
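ATXN2-luciferase reporter cells (luciferase flanked by upstream and downstream ATXN2 gene portions) were treated 24 h at 37 °C with compounds at up to 57 uM. SteadyGlo luminescence gave expression; GF-AFC fluorescence gave viability.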
TGFb inhibitor – TGF-b pathway inhibition | HepG2 CAGA-GFP TGF-b/SMAD3 reporter, GFP fluorescence, 18 h; TGF-beta stimulated, 500 pg/mL final | Potency, µM (highest dose often 46.1 µM), for inactives: top-dose activity, negative = inhibition, actives largely listed as inhibitors | 410,000 compounds, 1.2% hits | AID 588855; also: % is scaled to controls: 0 for no effect and ±100 for the full control effect; nearly all actives have a fitted effect of over 65% in size
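Smad-responsive CAGA-GFP expression was quantified in HEPG2 cells exposed to compounds and 500 pg/mL final TGF-beta for 18 h at 37 degrees C; unstimulated wells defined full inhibition.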
An asterisk follows results filed as active; i = inactive; u = inconclusive; x = no result given; ! = not active in a repeat; [ ] = dose if it differs, or a comment. Calls follow the shape of the dose curve; as a rule, active = well fitted curve in the direction sought with a large enough effect; inconclusive = small, poorly fitted or top-dose-only effect, or another doubt; inactive = no such curve, though single readings can be large; an effect the other way counts as inactive or inconclusive. Potency is read from the fitted curve at half-maximal effect.

SMILES	S2 tox	RORg inh	Gal4-VP16 FLuc	HepG2 tox	ATXN2 expr inh	TGFb inhibitor
S=C(N/N=C/c1ccc(Br)cc1)N1CCCCC1	i	1.41µM*	0.891µM*	-2.2%	72.7%	-19.3%
CC(=O)NNC(=S)NC(=O)C(c1ccccc1)c1ccccc1	u	u	2.7%	-0.7%	u	-24.3%
Oc1ccc(NCc2cccc(OCc3ccccc3)c2)cc1	x	11.2µM*	u	-11.6%	x	-10.7%
Cc1cccc(OCCOc2ccccc2C=C(C#N)C#N)c1	u	u	-82.2%	-83.0%	3.0%	10µM*
CCCCCCCCCS(=O)(=O)N/N=C/c1cccc([N+](=O)[O-])c1	i	-4.7%	-20.3%	-84.5%	-5.3%	u
CCOc1ccc(S(=O)(=O)N2CCC(C(=O)NC3CCCCC3)CC2)cc1	i	-2.9%	-5.1%	11.9%	-8.3%	3.3%
CC1CC(C)(C)CC2(C1)NC(=O)N(CC(=O)OCC(=O)Nc1cc(S(=O)(=O)N3CCCCC3)ccc1Cl)C2=O (stereo not drawn)	u	x	x	-2.8%	0.3%	u
CC(C)NC(=O)NNC(=O)Cn1nnc(-c2cccc(Cl)c2Cl)n1	i	31.6µM*	-29.9%	-0.8%	13.6%	1.7%
Cc1ccc(/C=N/Nc2nc3ccccc3s2)o1	x	8.91µM*	10µM*	-10.9%	110.9%	3.7%
COc1cc(/C=C2\CCc3c2nc2ccccc2c3C(=O)O)cc(OC)c1OC	x	10µM*	u	-5.1%	x	-23.1%
Cc1ccc(-c2nnc(N3CCCCC3)c3ccccc23)cc1S(=O)(=O)N(C)C	u	5.8%	17.8µM*	4.3%	u	-2.4%
CCOc1ccc(-c2nnc(SCC(=O)Nc3cccc(OC)c3)nc2-c2ccc(OCC)cc2)cc1	x	x	x	-1.9%	x	-10.3%
Nc1ncnc2c1ncn2[C@@H]1O[C@H](C(=O)N2CCC[C@@H]2C(=O)OCc2ccccc2)[C@@H](O)[C@H]1O	i	x	x	1.1%	3.5%	-18.2%
O=C(C=P(c1ccccc1)(c1ccccc1)c1ccccc1)c1ccccc1-c1ccccc1C(=O)C=P(c1ccccc1)(c1ccccc1)c1ccccc1	x	x	x	1.58µM*	u	1µM*
COc1cc(/C=C2\C=Cc3ccccc32)cc(OC)c1OC	x	x	x	-26.4%	x	48.5%
CC(C)NC(=O)NC(=O)COC(=O)c1ccccc1F	i	11.2µM*	-11.6%	-4.1%	-3.6%	u
O=C(NNc1ccccc1Br)C(O)(c1cccc(C(F)(F)F)c1)c1cccc(C(F)(F)F)c1	x	23.2%	u	-103.2%	u	7.94µM*
COc1ccc(-c2oc3ccc(C)cc3c(=O)c2O)cc1OC	x	5.01µM*	u	x	x	x
O=C(Nc1nc(-c2cccs2)cs1)C1CC(=O)N(c2ccc3c(c2)OCCO3)C1 (stereo not drawn)	x	x	x	-34.8%	x	u
CCN(CC)C(=O)C1=C(C)N(CCCN2CCCC2=O)C(=O)C(CC(=O)NC(c2ccccc2)c2ccccc2)C1 (stereo not drawn)	i	x	x	-3.7%	-0.2%	4.1%
O=C(CC(c1cccs1)N1Cc2ccccc2C1=O)Nc1ccc(F)cc1 (stereo not drawn)	i	x	x	-30.1%	-0.4%	-4.6%
O=C(CCCc1ccc(-c2ccccc2F)cc1)Nc1ccc(O)cc1	x	1.58µM*	4.47µM*	x	x	x
C#CCOCCOCCOCCNc1nc(N2CCN(C(=O)CCCCCCCCCCNC(=O)Cn3cc(C[C@@H](C)O)nn3)CC2)nc(N2CCN(C(=O)CCCCCCCCCCNC(=O)[C@H](CCCN=C(N)N)n3cc(C[C@@H](C)CC)nn3)CC2)n1	20µM*	x	x	-50.9%	u	14.1µM*
COC(=O)CSCC(=O)Nc1nnc(-c2ccccc2C)s1	u	u	u	-22.6%	x	-0.9%
COc1cc(Cl)c(C)cc1NC(=O)c1cc2ccc3cccnc3c2[nH]1	x	x	x	-64.6%	x	u
SMILES	S2 tox	RORg inh	Gal4-VP16 FLuc	HepG2 tox	ATXN2 expr inh	TGFb inhibitor
CCc1ccc2nc(N(Cc3cccnc3)C(=O)c3cccs3)sc2c1	x	x	x	-7.6%	x	-1.4%
CCOC(=O)Cc1csc(NC(=O)c2csc3c2CCCC3)n1	i	12.6µM*	-18.1%	-28.5%	2.8%	-24.0%
COc1ccc(OC)c(Nc2nc(NCCCN(C)C)nc(N)c2[N+](=O)[O-])c1	i	10µM*	10µM*	15.8µM*	u	u
NC(=O)C1CCCN(C(=O)c2[nH]c(C(F)(F)F)nc2-c2ccccc2)C1 (stereo not drawn)	i	x	x	-13.4%	4.3%	-16.1%
COCCCn1c(-c2ccccc2Cl)n[nH]c1=S	i	15.8µM*	u	1.6%	-4.8%	2.9%
O=C(Nc1ccccn1)c1ccc(C(=O)c2ccccc2)cc1	i	x	x	-3.7%	10.5%	3.2%
CN(Cc1cccc(C(F)(F)F)c1)C(=O)C1CCC(=O)N(CC2CCCCC2)C1 (stereo not drawn)	u	51.0%	-4.9%	-37.7%	x	u
COc1cc2[nH]c(=S)nc(NCc3cccc(Cl)c3)c2cc1OC	i	3.16µM*	7.94µM*	-29.4%	x	u
CN(C)C(=S)Nc1ccc2ccccc2c1	i	15.8µM*	u	-15.5%	-8.8%	-11.6%
O=C(NCc1ccc2c(c1)OCO2)c1nc(S(=O)(=O)Cc2ccccc2F)ncc1Cl	x	7.08µM*	3.55µM*	15.8µM*	x	11.2µM*
C=C1C=C(C(F)F)n2ncc(C(=O)NCc3ccc(Cl)cc3Cl)c2N1	x	x	x	15.9%	x	5.1%
CCOc1ccc(C)cc1-n1nc2ccccc2n1	i	18.7%	3.1%	0.4%	u	13.0%
CC(C)(C)n1cn[nH]c1=S	i	11.2µM*	-12.7%	6.5%	17.4%	1.7%
N#CCCn1c(=O)c(-c2ccccc2)nc2cnc(N3CCNCC3)nc21	x	-0.4%	12.0%	x	x	x
Cc1cccc(N(C(=O)CNC(=O)c2ccco2)C(C(=O)NC2CCCCC2)c2cccnc2)c1 (stereo not drawn)	i	5.5%	-13.1%	-20.0%	-6.6%	-29.9%
CCOC(=O)c1cc(C(=O)OCC)cc(-n2cc(O)c(C(=O)OCC)n2)c1	i	u	11.2µM*	6.7%	2.2%	-16.7%
COc1ccc(C(=O)CC(=O)C(=O)Nc2ccccc2Cl)cc1	i	6.31µM*	3.16µM*	-11.3%	-10.4%	6.2%
Cc1ccc(S(=O)(=O)N(C)C)cc1NC(=O)COC(=O)CN1C(=O)c2ccccc2C1=O	i	x	x	0.2%	x	4.4%
CCOCCCNC(=S)Nc1cc(C)cc(C)c1	i	6.31µM*	10µM*	-1.9%	8.3%	2.4%
Cc1[nH]n(C(N)=S)c(=O)c1N=Nc1ccc(S(=O)(=O)N2CCCCCC2)cc1	u	0.891µM*	2.51µM*	-28.6%	1.2%	-0.8%
COc1ccccc1C=NN=Cc1ccccc1O	u	x	x	4.7%	19.1%	-2.6%
COCCCNC(=S)Nc1c(C)cc(C)cc1C	i	11.2µM*	u	-3.4%	1.9%	-5.4%
